Results on 16 compounds are retold here after PubChem BioAssay (NCI).

The structures appear in SMILES notation. Compounds without any hit were thinned out: in the full panel of roughly 83,000, 20% have a hit.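 Assay: single dose, 48 h. Readout: percent growth (0 = no net growth; negative = cell death). Active: <10.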 A number with no mark means an inactive call. Active and inactive are the calls of the source.

Common to all, as to assay: NCI-60 one-dose screen, 48 h (100 = growth as untreated, 0 = no growth, -100 = all killed)
Holding throughout (settings): 10 µM unless noted

Test [1] relates to T-47D breast.
Test [2] has as its system BT-549 breast.
Test [3] deals with MDA-MB-435 melanoma.
For test [4], the system named is SW-620 colon.
Test [5] deals with MCF7 breast.
For test [6], the system named is HCT-116 colon.
Test [7] concerns HCC-2998 colon.
The test system of test [8] is KM12 colon.

On to `COc1cc(-c2cccc([N+](=O)[O-])c2)c(-c2nc(-c3ccccc3)c(-c3ccccc3)n2C2CC2)cc1OC`, for which the growth in test [1] was 23.9%; in test [2], 47.2%; in test [3], 67.4%; in test [4], 76.3%; in test [5] it was 34.8%; in test [6], 26.8%. Also, the values for the growth in test [7] and in test [8] were 81.2% and 67.3%, respectively.

In the case of `O=C1CSC(c2ccccc2O)N1c1nnc(Cn2cnnc2)o1` (stereo not drawn), the growth is 71.2% in test [1]; 87.7% in test [2]; 97.8% in test [3]; 105% in test [4]; 54.6% in test [5]; 88.6% in test [6]. The growth in test [7] was 77.5%; in test [8], 84.3%.

Turning to `CCNCCNc1cc(-c2cccc(C(F)(F)F)c2)c(C#N)c2nc3ccccc3n12`, the growth in test [1] was -72.4% (active); in test [2], -64.6% (active); in test [3], -93.3% (active); in test [4], -67.3% (active); in test [5], -70% (active); in test [6], -93.9% (active). The growth in test [7] is -80.9% (active); in test [8], -75.6% (active).

Take `C=C(Cl)COC(=O)C(C)(C)O`: the growth in test [1] was 99.1%; in test [2], 104%; in test [3], 104%; in test [4] it was 107%; in test [5] it was 93.3%; in test [6], 99.4%. The growth in test [7] and in test [8] was 102% each time.

For the compound `Cc1nc(Nc2ccccn2)sc1C(=O)/C=C/c1ccc(Br)cc1`, the growth is 45.7% in test [1]; 83.3% in test [2]; 14.6% in test [3]; 45.7% in test [4]; 8.46% (active) in test [5]; 72.6% in test [6]. Also, the growth in test [7] is 103%; in test [8], 24.2%.

Turning to `Cn1ccc(Cc2cnc(N)s2)n1`, the growth in test [1] is 101%; in test [2], 102%; in test [3], 101%; in test [4], 98.9%; in test [5], 101%; in test [6], 108%. The growth in test [7] is 100%; in test [8] it was 103%.

As for `N=C(N)c1ccc(-c2ccc(-c3ccc(Cl)cn3)s2)cc1`, the growth in test [1] was 55.4%; in test [2], 82.6%; in test [3], -52.6% (active); in test [4] it was -28.3% (active); in test [5], -44.4% (active); in test [6] it was -67.6% (active). In addition, the growth in test [7] was -61.5% (active); in test [8], 1.88% (active).

`CCCCNC(=O)NS(=O)(=O)c1ccc(N2N=C(c3ccc(C)cc3C)CC2c2ccc(N(C)C)cc2)cc1` (stereo not drawn): the growth was 70.4% in test [1]; 45.6% in test [2]; 9.98% (active) in test [3]; 61.8% in test [4]; 37.4% in test [5]; 39.3% in test [6]. In addition, the growth in test [7] was 46.1%; in test [8], 49.2%.

`CCNCCNc1cc(C2CCCC2)c(C#N)c2nc3ccccc3n12`: the growth in test [1] was 13.8%; in test [2], 9.57% (active); in test [3], 11.2%; in test [4], 8.01% (active); in test [5], 29.6%; in test [6], 1.61% (active). Further, the growth in test [7] is 32.7%; in test [8] it was 35%.

`CCOC(=O)c1c(C)[nH]c(C(=O)CCC(=O)OC)c1C`: the growth in test [1] is 101%; in test [2] it was 84.5%; in test [3], 103%; in test [4], 108%; in test [5], 98%; in test [6], 81%. The growth in test [7] was 99.2%; in test [8] it was 103%.

For `Cc1ccc(/C(=N\N=C(N)N)c2ccccc2)cc1`, the growth was 23% in test [1]; 37.5% in test [2]; 0.321% (active) in test [3]; 30.3% in test [4]; 5.02% (active) in test [5]; -66.6% (active) in test [6]. Besides, the growth in test [7] was -3.26% (active); in test [8] it was 2.94% (active).

With `COc1cc2c(c(OC)c1OC)C(=O)/C(=C/c1cc(C)c(O)c(C)c1)S2`, the growth in test [1] is 47.6%; in test [2], 56.9%; in test [3], -37.2% (active); in test [4], 39.3%; in test [5] it was 21.7%; in test [6], 33.2%. Besides, the growth in test [7] was 46.4%; in test [8] it was 20.9%.

Regarding `N[C@@H]1CCC[C@H]1NCCCCN1C(=O)c2cccc3cccc(c23)C1=O`, the growth in test [1] was 86.3%; in test [2], 78.9%; in test [3] it was 83.3%; in test [4], 38%; in test [5], 70%; in test [6], 50.3%. The growth is 60.1% in test [7] and 63.5% in test [8].

For the compound `Clc1ccc(/C=C/c2nc(Nc3ccc(Cl)cc3)c3ccccc3n2)cc1`, the growth in test [1] was 91.2%; in test [2], 107%; in test [3], 109%; in test [4], 103%; in test [5], 80.9%; in test [6] it was 99.1%. Further, the growth in test [7] was 106%; in test [8], 109%.

As for `COc1ccc(/C=C2\COc3ccc(O)c(O)c3C2=O)c(OC)c1`, the growth is 48% in test [1]; 57.8% in test [2]; 21% in test [3]; 64% in test [4]; 31.2% in test [5]; 59.4% in test [6]. Moreover, the figures for the growth in test [7] and in test [8] were 104% and 45%, respectively.

Regarding `N#C/C(=C\c1ccc(Br)cc1)n1nnc2ccccc21`, the growth in test [1] is 24%; in test [2], -1.46% (active); in test [3], -38.4% (active); in test [4], -19.9% (active); in test [5] it was 14.2%; in test [6], -44.2% (active). Besides, the growth was -30.8% (active) in test [7] and 1.67% (active) in test [8].
